Assay outcomes (PubChem)
An excerpt weighted towards active compounds, which were near 2.4% of everything screened.
HSF1 inh – HSF1 inhibition | activity change, negative = inhibition, % at 7.5 µM (by protocol) | AID 2098 | 300,000 tested, 0.77% active | NIH3T3-HGL HSE-luciferase, MG132-induced, luminescence 8 h; active compounds read low;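 active = more than half of replicate wells show activity change below -50%, luminescence cut by over half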;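 also: luciferase reports HSF-1 transcriptional activity via heat shock element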
NOD2 RIPK2 PPI – inhibitors of human NOD2-RIPK2 interaction | inhibition, % at 4.98 µM | CHO BLA complementation NOD2-RIPK2, CCF4 ratio | 360,000 tested, 0.38% active | AID 624267 | O43353; in the data active = inhibition above about 21%
Target sequence (O43353 whole entry, looked up): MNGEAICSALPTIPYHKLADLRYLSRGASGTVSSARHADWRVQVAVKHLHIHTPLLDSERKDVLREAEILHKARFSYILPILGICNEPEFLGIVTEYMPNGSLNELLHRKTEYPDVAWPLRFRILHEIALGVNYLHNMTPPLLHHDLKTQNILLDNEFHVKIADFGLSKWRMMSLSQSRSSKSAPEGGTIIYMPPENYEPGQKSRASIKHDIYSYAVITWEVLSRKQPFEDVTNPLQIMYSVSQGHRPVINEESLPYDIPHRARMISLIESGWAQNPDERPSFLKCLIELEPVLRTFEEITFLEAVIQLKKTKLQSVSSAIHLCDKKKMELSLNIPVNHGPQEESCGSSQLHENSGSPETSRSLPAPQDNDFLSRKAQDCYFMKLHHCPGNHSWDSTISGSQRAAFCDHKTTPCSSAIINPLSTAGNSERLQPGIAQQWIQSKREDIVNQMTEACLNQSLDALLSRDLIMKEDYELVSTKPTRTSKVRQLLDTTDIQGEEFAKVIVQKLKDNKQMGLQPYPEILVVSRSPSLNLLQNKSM
TLR4-MyD88 BLA – blocks binding of human TLR4 to MyD88. O00206+Q99836. inhibition, % at 8.4 µM. 200,000 tested, 0.18% active. HeLa CL3-4 TLR4/MyD88 BLA complementation, FRET ratio. AID 861; in the data active = inhibition above about 25%
HSF1 activator – increases HSF-1 driven luciferase reporter signal. AID 504408. NIH3T3-HGL HSF-1 luciferase reporter, MG132, 8 h; 100% = twice DMSO control signal. activation, % at 9 µM. 300,000 tested, 1.7% active;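 active = mean replicate activation of at least 50% with a set share of replicates each reaching 50%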
TLR9-MyD88 inh – inhibitors of human TLR9-MyD88 binding. Q9NR96+Q99836. CHO BLA complementation TLR9-MyD88, CCF4 FRET ratio. inhibition, % at 4.98 µM. 340,000 tested, 0.21% active. AID 504734;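 active = inhibition above the mean over all tested compounds plus 3 SD, cut at about 21% in these data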
Each line names hits and unclear results; the compound was inactive in the other large screens.

CC(C)c1ccc(N(C(=O)c2csnn2)C(C(=O)NC(C)(C)C)c2ccncc2)cc1 (centres undefined)	HSF1 activator 66
Cc1cc(C(=O)C(C)OC(=O)c2cnccn2)c(C)n1-c1ccccc1 (centres undefined)	none (no result: TLR4-MyD88 BLA)
COc1ccc(S(=O)(=O)N(C)[C@H]2C[C@H]3c4cc(N5CCN(C)CC5)ccc4CCN3C(=O)[C@H]2[C@H](C)O)cc1	none (no result: HSF1 inh, TLR4-MyD88 BLA, HSF1 activator)
COc1ccc(NC(=S)c2ccc3ccccc3n2)cc1	none (no result: TLR4-MyD88 BLA)
CC(=O)NC(Cc1ccccc1)C(=O)Oc1ccc2ccccc2c1 (centres undefined)	none (no result: HSF1 inh, TLR4-MyD88 BLA, HSF1 activator)
O=C(Nc1ccc(Cl)cc1)Nc1csc([N+](=O)[O-])c1	HSF1 activator 84.3 (no result: TLR4-MyD88 BLA, TLR9-MyD88 inh)
CCNc1ccc(Br)cc(C(=O)/C=C/c2c(Cl)cccc2Cl)c1=O	HSF1 activator 73
COc1ccc(C(C[N+](=O)[O-])c2c(-c3ccccc3)cc3ccccn23)cc1OC (centres undefined)	none
CCOC(=O)N1CCN(C(=O)c2ccc3c(=O)n(-c4ccc(OC)cc4)c(=S)[nH]c3c2)CC1	HSF1 activator 52
C(=N\N1CCN(Cc2cccc3ccccc23)CC1)/c1cccnc1	HSF1 activator 62.1
CC(C)C(C(=O)NCc1ccccc1)N(CC1CCCO1)C(=O)CNS(=O)(=O)c1ccccc1 (centres undefined)	HSF1 activator 83 (no result: TLR4-MyD88 BLA)
CC(O)(c1cccc(F)c1)c1nc(/C=C/c2ccccc2)cs1 (centres undefined)	none (no result: HSF1 inh, TLR4-MyD88 BLA, HSF1 activator, TLR9-MyD88 inh)
COc1cc(/C=N/NC(=S)NC2CC3C=CC2C3)cc(OC)c1OC (centres undefined)	HSF1 activator 164 (no result: TLR4-MyD88 BLA, TLR9-MyD88 inh)
Cc1ccc(S(=O)(=O)c2nc(S(=O)(=O)c3ccc(C)cc3)c(N3CCN(CCO)CC3)s2)cc1	HSF1 activator 57 (no result: TLR4-MyD88 BLA)
CCCOc1ccc(F)cc1-c1cc(C(=O)NCc2cc(C(F)(F)F)cc(C(F)(F)F)c2)[nH]n1	none (no result: HSF1 inh, TLR4-MyD88 BLA, HSF1 activator, TLR9-MyD88 inh)
Cc1ccc(C)c(SCC(=O)Nc2ccc(C)c(S(=O)(=O)N3CCOCC3)c2)c1	none (no result: HSF1 inh, TLR4-MyD88 BLA, HSF1 activator)
CCn1ncc(/C=C/C(=O)c2ccccc2)c1C	HSF1 activator 53
Cc1ccccc1CSc1nnc(-c2ccco2)n1Cc1ccco1	HSF1 activator 117.2
CCOc1ccc(NC(=O)C2CC(=O)N3CCCN=C3S2)cc1 (centres undefined)	HSF1 activator 54
CC1CCN(c2nc3ccc(C(=O)O)cc3s2)CC1	HSF1 inh -83.1
CCOC(=O)c1c(NC(C)=O)sc2c(OC)c(Br)ccc12	none
COCCNC(=S)N(CCc1c(C)[nH]c2ccc(F)cc12)Cc1ccco1	HSF1 activator 53 (no result: TLR4-MyD88 BLA)
N#CCN(C(=O)CSc1nnc(C2CC2)n1C1CC1)c1ccccc1	none (no result: HSF1 inh, TLR4-MyD88 BLA, HSF1 activator)
Cc1ccc(S(=O)(=O)N2CCCCC2)cc1NC(=O)CSc1nc(N)cc(=O)[nH]1	none (no result: HSF1 inh, TLR4-MyD88 BLA, HSF1 activator)
CCc1ccc(-c2cc3c(=O)n(CC(=O)NCCCN4CCN(CC)CC4)nc(C)n3n2)cc1	none (no result: TLR4-MyD88 BLA)
C[C@@H]1CN([C@H](C)CO)C(=O)CCCn2nncc2CO[C@H]1CN(C)C(=O)NC1CCCCC1	none (no result: HSF1 inh, TLR4-MyD88 BLA, HSF1 activator)
CCC1C(=NO)C(CC)C(c2ccccc2)NC1c1ccccc1 (centres undefined)	HSF1 activator 59.3
C(=C\c1ccccc1)/CN1CCN(C(c2nnnn2-c2ccc3c(c2)OCCO3)C2CC2)CC1 (centres undefined)	none (no result: HSF1 inh, TLR4-MyD88 BLA, HSF1 activator, TLR9-MyD88 inh)
CC(=O)NCCc1nc2ccccc2n1CCOc1ccccc1	none (no result: TLR4-MyD88 BLA)
O=C(COC(=O)c1ccccc1Br)Nc1cccnc1Cl	none (no result: HSF1 inh, TLR4-MyD88 BLA, HSF1 activator)
C[C@@H]1CN([C@@H](C)CO)C(=O)CCCn2nncc2CO[C@H]1CN(C)S(=O)(=O)c1ccc(Oc2ccccc2)nc1	none (no result: HSF1 inh, TLR4-MyD88 BLA, HSF1 activator)
C=C(C)CN1C(=O)C(C)SC1=NN=C1SCC(=O)N1C (centres undefined)	none (no result: HSF1 inh, TLR4-MyD88 BLA, HSF1 activator)
CCC(C)NC(=O)c1cc2cc3ccc(OC)cc3nc2o1 (centres undefined)	HSF1 activator 62.5 (no result: TLR4-MyD88 BLA)
COc1ccc(N=C2NC(=O)/C(=C\C=C\c3ccco3)S2)cc1	HSF1 activator 124
O=C(O)c1cccc(NC(=S)NC(=O)c2ccc3ccccc3c2)c1	HSF1 inh -71 (no result: TLR4-MyD88 BLA)
C=CCSc1nsc(NC(=O)Nc2ccc(F)cc2)n1	none (no result: TLR4-MyD88 BLA)
CCS(=O)(=O)c1nc(S(=O)(=O)c2ccc(C)cc2)c(N2CCC(C)CC2)s1	HSF1 inh -89 (no result: TLR4-MyD88 BLA)
CC(Oc1ccc(Cl)cc1)C(=O)/C=C/N(C)C (centres undefined)	HSF1 activator 54
CCCCS(=O)(=O)NC(=O)C1(C)CCN1C(=O)C/C=C/c1ccccc1 (centres undefined)	none (no result: HSF1 inh, TLR4-MyD88 BLA, HSF1 activator, TLR9-MyD88 inh)
Cc1ccc(CNC(=O)COc2cc(O)c3c(c2)OC(C)(C)CC3=O)cc1	none (no result: TLR4-MyD88 BLA)
CC(C)(C)NC(=O)c1cccc(NC(=O)Cc2cccs2)c1	HSF1 inh -77.5
Cc1ccc(-n2c(SCC(=O)Nc3cc(S(=O)(=O)N4CCOCC4)ccc3Cl)nc3ccccc3c2=O)cc1	HSF1 activator 73
c1ccc(CN(CCN2CCOCC2)Cc2ccccc2)cc1	none (no result: HSF1 inh, TLR4-MyD88 BLA, HSF1 activator)
COc1ccc(N(CC(=O)Nc2ccccc2C(=O)N2CCCC2)S(C)(=O)=O)cc1	none (no result: TLR4-MyD88 BLA)
Cc1ccc(C(=O)Nc2cnc3ccccc3c2)cc1	HSF1 inh -67
O=C(OCC(F)(F)F)c1cccc(COc2ccc3ccccc3c2)c1	HSF1 inh -62
COc1ccc(C(C[N+](=O)[O-])C2(c3ccc(OC)c(OC)c3)C(=O)c3ccccc3C2=O)cc1 (centres undefined)	NOD2 RIPK2 PPI 81.5, HSF1 activator 213.7
Cc1cccc(OCC(=O)Nc2cccc(C(=O)NCC(C)C)c2)c1	HSF1 inh -81
CCc1ccc(NC(=O)c2cnn(-c3ccccc3)c2C)cc1	HSF1 activator 57
O=C(CSc1nnc(-c2ccco2)n1Cc1ccccc1)OC1CCCCC1	HSF1 activator 78.7
CCOC(=O)C(=O)Nc1ccc(F)cc1	none
CC(=O)N(C)c1ccc(N=Nc2c(C)[nH]n(C(N)=S)c2=O)cc1	HSF1 activator 53.3
O=C(CSc1ccc2nnc(-c3cccnc3)n2n1)Nc1ccccc1F	none (no result: HSF1 inh, TLR4-MyD88 BLA, HSF1 activator)
CCCc1cc(=O)oc2c3c(cc(OCC(=O)N[C@@H](CSC)C(=O)O)c12)OC(C)(C)CC3	none (no result: TLR4-MyD88 BLA)
O=C(OCC(=O)N1CCOCC1)c1ccccc1Cc1ccccc1	HSF1 activator 74
Cc1ccc2nc(NS(=O)(=O)c3cn(C)nc3C)sc2c1	none (no result: TLR4-MyD88 BLA)
COCCNC(=O)c1ccc2ccccc2n1	none
CCOC(=O)C1=CN(Cc2ccco2)S(=O)(=O)N(CC)C1c1ccc(F)c(Cl)c1 (centres undefined)	none (no result: HSF1 inh, TLR4-MyD88 BLA, HSF1 activator)
CCc1nc(N2CCN(S(=O)(=O)c3ccc(Br)cc3)CC2)c2c(C)c(C)sc2n1	HSF1 activator 77
O=C(Nc1ncc(Cc2cccc(Cl)c2Cl)s1)C1CCCO1 (centres undefined)	HSF1 activator 57.6
COc1ccc(CCNC(=O)c2ccc(-c3cccc([N+](=O)[O-])c3)o2)cc1OC	none
Cc1cnc(NC(=O)CSc2nnc(COc3ccccc3)o2)s1	none (no result: TLR4-MyD88 BLA)
CC1=C(C(=O)N2CCOCC2)CC(CC(=O)NCc2ccco2)C(=O)N1CCC1=CCCCC1 (centres undefined)	none (no result: HSF1 inh, TLR4-MyD88 BLA, HSF1 activator)
COC(=O)c1c(C)oc2ccc(N(C(=O)c3ccncc3)S(=O)(=O)c3ccc4ccccc4c3)cc12	none
O=C(Nc1nccs1)c1ccc(Br)o1	none
COC(=O)c1ccc2nc(C3CCCCC3)c(Cc3ccc(C)cc3)n2c1	none (no result: HSF1 inh, TLR4-MyD88 BLA, HSF1 activator, TLR9-MyD88 inh)
CNC(=O)c1c(NC(=O)c2nc3ccccc3s2)sc2c1CCC2	HSF1 activator 55
CC(=O)N(C)C1=C(O)c2ccccc2C(=O)C1=O	HSF1 inh -90
Cc1ccc(S(=O)(=O)c2c(N)n(CCCO)c3nc4ccccc4nc23)cc1	none
c1ccc(COc2ccccc2CNC2CCCC2)cc1	HSF1 activator 58.2
